# For some of these results: Results with a measured potency or affinity are listed apart.
# Columns and labels:
# Design in all cases: scale not given: direction of the effect not stated beside the values
# [1] = target: Protein translocase subunit SecA (Escherichia coli (strain K12)) (UniProt P10408); test: Assay to Identify E. coli SecA ATPase Inhibitors; type: functional; conditions: 30 µM
# [2] = target: T1, Ubiquitin-activating enzyme e1, putative (Leishmania donovani (strain BPK282A1)) (UniProt E9BSI1); test: Leishmania donovani Ubiquitin Activating Enzyme (LdE1); type: functional; conditions: 30 µM
# T1 sequence (whole entry): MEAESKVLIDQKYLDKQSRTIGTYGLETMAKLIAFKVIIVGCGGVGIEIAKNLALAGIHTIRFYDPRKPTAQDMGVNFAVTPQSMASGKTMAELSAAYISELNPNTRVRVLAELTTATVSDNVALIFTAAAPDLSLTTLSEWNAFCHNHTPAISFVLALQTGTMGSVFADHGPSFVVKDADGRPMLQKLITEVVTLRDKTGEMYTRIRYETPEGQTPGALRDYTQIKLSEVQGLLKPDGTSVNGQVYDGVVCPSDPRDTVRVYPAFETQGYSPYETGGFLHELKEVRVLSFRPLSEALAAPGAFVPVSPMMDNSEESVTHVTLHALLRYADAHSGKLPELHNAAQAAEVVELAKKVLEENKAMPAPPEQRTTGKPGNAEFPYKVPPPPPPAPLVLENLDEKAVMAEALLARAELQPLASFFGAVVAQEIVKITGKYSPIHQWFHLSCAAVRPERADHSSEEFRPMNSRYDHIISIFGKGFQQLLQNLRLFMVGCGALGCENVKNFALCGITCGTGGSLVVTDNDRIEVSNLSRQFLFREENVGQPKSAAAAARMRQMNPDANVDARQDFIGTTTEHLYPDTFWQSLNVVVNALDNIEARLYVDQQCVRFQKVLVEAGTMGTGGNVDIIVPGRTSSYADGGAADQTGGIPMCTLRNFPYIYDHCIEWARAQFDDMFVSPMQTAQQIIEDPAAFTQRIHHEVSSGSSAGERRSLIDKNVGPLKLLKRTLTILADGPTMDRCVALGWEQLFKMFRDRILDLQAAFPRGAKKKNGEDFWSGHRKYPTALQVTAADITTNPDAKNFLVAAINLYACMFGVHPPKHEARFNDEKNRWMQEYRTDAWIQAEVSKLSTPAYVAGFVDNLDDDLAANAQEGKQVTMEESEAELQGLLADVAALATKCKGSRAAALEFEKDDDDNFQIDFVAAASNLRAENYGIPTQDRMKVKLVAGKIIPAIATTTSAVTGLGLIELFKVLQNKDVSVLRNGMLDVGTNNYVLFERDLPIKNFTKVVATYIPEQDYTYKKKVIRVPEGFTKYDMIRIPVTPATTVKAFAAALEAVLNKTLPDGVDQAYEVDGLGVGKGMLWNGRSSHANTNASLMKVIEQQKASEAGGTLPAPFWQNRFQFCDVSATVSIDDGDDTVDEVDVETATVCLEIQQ
# [3] = target: AMP-activated protein kinase, AMPK (Homo sapiens) (UniProt P54646+O43741+P54619+Q9UGJ0+Q9Y478+Q13131+Q9UGI9); test: AMP-dependent Kinase enzyme assay. An in vitro enzyme assay that detects ADP turnover that is directly proportional to AMPK activity. This uses naive AMPK that is activated during the assay with MK-8722; type: functional; conditions: 30 µM
# [4] = target: Sialic acid-binding Ig-like lectin 9 (Homo sapiens) (UniProt Q9Y336); test: Hs-Siglec9 ALPHAscreen SOP 20170721; conditions: 10 µM
# Sialic acid-binding Ig-like lectin 9 (Homo sapiens), sequence (Q9Y336 whole entry): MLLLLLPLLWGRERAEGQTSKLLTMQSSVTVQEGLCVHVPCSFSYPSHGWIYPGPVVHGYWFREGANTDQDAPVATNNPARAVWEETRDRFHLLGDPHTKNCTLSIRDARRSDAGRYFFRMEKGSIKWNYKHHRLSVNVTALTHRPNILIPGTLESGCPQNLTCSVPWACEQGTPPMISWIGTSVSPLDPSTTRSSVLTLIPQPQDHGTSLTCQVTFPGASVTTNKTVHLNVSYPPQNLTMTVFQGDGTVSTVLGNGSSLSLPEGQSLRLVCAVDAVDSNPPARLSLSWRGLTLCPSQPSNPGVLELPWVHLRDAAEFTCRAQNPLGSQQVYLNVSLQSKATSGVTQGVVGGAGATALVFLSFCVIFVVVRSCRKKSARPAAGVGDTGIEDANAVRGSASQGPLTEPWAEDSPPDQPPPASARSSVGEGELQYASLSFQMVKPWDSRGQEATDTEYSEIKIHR
# Trypanosoma cruzi = test: Trypanosoma cruzi phosphomannomutase and mannose-1-phosphate guanylyltransferase assay; type: functional; conditions: 10 µM
# [5] = target: T2, Arginase-2, mitochondrial (Homo sapiens) (UniProt P78540); test: in vitro enzyme assay to detect the production of urea directly proportional to the activity of Arginase II; type: functional; conditions: 33.3 µM; further: in the data most compounds retested in dose-response had high values
# T2 sequence (whole entry): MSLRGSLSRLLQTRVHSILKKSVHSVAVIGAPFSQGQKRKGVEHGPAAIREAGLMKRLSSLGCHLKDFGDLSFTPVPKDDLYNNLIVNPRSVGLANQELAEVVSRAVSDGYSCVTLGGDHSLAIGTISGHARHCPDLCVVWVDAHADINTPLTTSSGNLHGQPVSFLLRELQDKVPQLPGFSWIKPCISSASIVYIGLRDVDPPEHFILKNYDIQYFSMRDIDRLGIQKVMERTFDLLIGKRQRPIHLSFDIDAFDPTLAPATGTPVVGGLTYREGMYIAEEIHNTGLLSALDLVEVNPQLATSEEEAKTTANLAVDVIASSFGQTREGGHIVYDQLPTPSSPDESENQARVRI
# [6] = target: T3, Proteasome subunit beta (Trypanosoma cruzi) (UniProt O96673); test: Trypanosoma cruzi proteasome chymotrypsin-like activity (TcProtChymo) assay.; further: in the data most compounds retested in dose-response had high values; type: functional; conditions: 9.37 µM
# T3 sequence (whole entry): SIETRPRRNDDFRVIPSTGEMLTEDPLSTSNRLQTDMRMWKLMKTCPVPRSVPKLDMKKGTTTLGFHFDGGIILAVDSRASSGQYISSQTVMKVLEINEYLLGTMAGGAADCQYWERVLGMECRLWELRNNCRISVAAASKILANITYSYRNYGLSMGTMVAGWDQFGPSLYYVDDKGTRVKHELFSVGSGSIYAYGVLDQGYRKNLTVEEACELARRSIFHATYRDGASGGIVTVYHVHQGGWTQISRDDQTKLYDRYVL
# Homo sapiens = species: Homo sapiens; test: To identify inhibition of the IFN signalling (Jak-Stat) pathway via expression of an eGFP reporter gene under the control of an IFN-stimulated response element (ISRE) containing MxA promoter.; type: functional; conditions: 30 µM
# [7] = target: T4, Tyrosyl-tRNA synthetase, putative (Trypanosoma cruzi (strain CL Brener)) (UniProt Q4DSP6); test: Trypanosoma cruzi tyrosyl tRNA synthetase (TcYRS) _High Tyrosine SOP; type: functional; conditions: 30 µM; further: in the data most compounds retested in dose-response had high values
# T4 sequence (whole entry): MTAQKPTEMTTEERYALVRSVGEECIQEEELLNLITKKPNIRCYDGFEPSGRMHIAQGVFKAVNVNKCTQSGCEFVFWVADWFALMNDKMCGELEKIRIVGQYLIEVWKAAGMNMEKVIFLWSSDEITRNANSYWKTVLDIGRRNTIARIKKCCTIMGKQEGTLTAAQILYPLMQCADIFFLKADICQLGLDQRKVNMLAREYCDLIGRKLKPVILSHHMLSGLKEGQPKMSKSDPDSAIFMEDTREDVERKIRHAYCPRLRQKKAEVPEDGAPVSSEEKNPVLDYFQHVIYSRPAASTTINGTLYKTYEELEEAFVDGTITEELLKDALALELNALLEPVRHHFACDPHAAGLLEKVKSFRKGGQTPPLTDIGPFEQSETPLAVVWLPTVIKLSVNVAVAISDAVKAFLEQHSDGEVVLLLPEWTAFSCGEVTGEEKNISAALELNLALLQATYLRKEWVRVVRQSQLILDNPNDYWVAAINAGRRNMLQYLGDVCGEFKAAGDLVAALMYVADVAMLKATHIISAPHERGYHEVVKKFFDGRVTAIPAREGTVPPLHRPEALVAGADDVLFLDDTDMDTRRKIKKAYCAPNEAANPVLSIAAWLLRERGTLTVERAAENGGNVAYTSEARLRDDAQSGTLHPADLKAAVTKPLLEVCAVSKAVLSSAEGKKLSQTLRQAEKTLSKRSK
# [8] = target: T4, Tyrosyl-tRNA synthetase, putative (Trypanosoma cruzi (strain CL Brener)); test: Trypanosoma cruzi tyrosyl tRNA synthetase (TcYRS) SOP; type: functional; conditions: 30 µM
# [9] = target: Chromo domain-containing protein 1 (Saccharomyces cerevisiae (strain ATCC 204508 / S288c) (Baker's yeast)) (UniProt P32657); test: ScCHD-1 Enzyme Inhibition Assay; type: functional; conditions: 30 µM; further: in the data most compounds retested in dose-response had high values
# Chromo domain-containing protein 1 (Saccharomyces cerevisiae (strain ATCC 204508 / S288c) (Baker's yeast)), sequence (P32657 whole entry, the tested form may be a part): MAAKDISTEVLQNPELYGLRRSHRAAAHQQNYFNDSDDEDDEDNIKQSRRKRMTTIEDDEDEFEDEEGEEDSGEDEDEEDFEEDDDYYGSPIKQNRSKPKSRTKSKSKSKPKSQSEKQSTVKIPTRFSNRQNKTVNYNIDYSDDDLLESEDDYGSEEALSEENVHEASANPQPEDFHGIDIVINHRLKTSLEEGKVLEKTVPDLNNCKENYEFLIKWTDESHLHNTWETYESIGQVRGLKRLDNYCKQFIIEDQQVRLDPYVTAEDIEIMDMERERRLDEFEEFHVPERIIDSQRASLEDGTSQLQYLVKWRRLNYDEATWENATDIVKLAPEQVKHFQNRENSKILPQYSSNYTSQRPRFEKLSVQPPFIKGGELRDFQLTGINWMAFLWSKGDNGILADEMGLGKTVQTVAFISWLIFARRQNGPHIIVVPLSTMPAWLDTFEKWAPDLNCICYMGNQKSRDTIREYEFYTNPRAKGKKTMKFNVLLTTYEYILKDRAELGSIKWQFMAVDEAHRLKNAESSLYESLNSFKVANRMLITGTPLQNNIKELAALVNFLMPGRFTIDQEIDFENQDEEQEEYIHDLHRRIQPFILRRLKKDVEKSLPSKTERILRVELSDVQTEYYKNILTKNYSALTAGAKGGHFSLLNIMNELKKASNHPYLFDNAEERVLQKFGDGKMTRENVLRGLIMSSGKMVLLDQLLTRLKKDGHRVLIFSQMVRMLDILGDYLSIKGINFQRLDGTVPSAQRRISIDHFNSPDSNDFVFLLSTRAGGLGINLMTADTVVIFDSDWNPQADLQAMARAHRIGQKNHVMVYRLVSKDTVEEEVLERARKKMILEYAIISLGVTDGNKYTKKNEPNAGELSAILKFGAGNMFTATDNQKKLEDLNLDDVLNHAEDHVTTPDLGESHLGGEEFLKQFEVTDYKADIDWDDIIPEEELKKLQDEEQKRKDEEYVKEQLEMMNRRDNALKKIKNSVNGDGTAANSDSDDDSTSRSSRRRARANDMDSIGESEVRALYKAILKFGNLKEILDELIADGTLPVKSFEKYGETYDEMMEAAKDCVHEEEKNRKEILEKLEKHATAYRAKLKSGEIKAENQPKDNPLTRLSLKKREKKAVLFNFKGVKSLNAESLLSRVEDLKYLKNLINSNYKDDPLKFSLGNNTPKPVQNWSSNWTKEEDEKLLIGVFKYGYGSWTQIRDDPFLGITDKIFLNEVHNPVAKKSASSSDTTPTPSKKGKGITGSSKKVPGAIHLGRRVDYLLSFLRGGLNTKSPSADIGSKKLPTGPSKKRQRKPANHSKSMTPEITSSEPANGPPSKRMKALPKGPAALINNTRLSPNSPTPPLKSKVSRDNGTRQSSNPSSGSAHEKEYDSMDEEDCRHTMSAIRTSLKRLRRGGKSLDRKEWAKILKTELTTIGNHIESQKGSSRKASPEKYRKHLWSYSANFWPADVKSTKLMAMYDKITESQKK
# Protein translocase subunit SecA (Escherichia coli (strain K12)), sequence (P10408 whole entry): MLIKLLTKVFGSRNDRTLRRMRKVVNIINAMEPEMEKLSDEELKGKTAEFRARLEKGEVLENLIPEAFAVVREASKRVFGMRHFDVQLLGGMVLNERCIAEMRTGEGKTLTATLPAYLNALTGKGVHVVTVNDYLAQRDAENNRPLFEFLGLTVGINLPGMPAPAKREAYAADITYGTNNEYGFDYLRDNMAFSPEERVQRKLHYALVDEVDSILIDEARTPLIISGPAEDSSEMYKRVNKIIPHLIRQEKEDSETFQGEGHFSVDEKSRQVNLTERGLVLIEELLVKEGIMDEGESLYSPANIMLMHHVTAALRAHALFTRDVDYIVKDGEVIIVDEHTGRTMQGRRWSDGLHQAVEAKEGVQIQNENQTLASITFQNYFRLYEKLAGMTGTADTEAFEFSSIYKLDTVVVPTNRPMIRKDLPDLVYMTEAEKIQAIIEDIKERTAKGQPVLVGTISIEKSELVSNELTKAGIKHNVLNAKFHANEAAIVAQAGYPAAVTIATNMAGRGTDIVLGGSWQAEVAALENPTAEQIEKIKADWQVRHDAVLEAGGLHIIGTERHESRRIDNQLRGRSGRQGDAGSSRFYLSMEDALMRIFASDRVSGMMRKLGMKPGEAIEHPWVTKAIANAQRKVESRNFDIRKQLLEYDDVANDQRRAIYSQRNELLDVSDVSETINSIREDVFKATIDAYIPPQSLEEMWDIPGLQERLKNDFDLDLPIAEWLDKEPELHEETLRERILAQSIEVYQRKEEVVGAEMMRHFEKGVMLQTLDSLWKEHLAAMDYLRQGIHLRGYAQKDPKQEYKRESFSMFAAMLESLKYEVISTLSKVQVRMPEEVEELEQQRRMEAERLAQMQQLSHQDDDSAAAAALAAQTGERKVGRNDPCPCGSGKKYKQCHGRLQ
structure (smiles),measurement,setting,value
Cc1nc[nH]c1CN1C[C@@H]2CC[C@H](C1)N(C(=O)CCNS(C)(=O)=O)C2,Percent Effect,[1],-4.5%
same,Percent Effect,[2],-1.39%
same,Percent Effect,[3],-15.6%
same,Percent Effect,[4],26.7%
same,Percent Effect,Trypanosoma cruzi,4.57%
same,Percent Effect,[5],17.7%
same,Percent Effect,[6],3.33%
same,Percent Effect,Homo sapiens,-7.69%
same,Percent Effect,[7],5.26%
same,Percent Effect,[8],7.69%
same,Percent Effect,[9],-4.5%
O=C(CCc1cscn1)NS(=O)(=O)c1ccc2ccccc2c1,Percent Effect,[1],-4.59%
same,Percent Effect,[2],1.39%
same,Percent Effect,[3],-10.1%
same,Percent Effect,[4],23.9%
same,Percent Effect,Trypanosoma cruzi,3.4%
same,Percent Effect,[5],4.42%
same,Percent Effect,[6],0.877%
same,Percent Effect,Homo sapiens,0.282%
same,Percent Effect,[7],8.42%
same,Percent Effect,[8],5.13%
same,Percent Effect,[9],-4.15%
Cc1cc(CNC(=O)NC(C)c2ccc(N3CCOCC3)cc2)no1 (stereo unspecified),Percent Effect,[1],-5.74%
same,Percent Effect,[2],10.4%
same,Percent Effect,[3],-1.83%
same,Percent Effect,[4],16.5%
same,Percent Effect,Trypanosoma cruzi,5.61%
same,Percent Effect,[5],-6.9%
same,Percent Effect,[6],11.8%
same,Percent Effect,Homo sapiens,-5.95%
same,Percent Effect,[7],4.3%
same,Percent Effect,[8],8.64%
same,Percent Effect,[9],-6.04%
Cc1cnn(CC2CCCN2C(=O)c2nccc3ccccc23)c1 (stereo unspecified),Percent Effect,[1],-3.25%
same,Percent Effect,[2],13%
same,Percent Effect,[3],4.54%
same,Percent Effect,[4],3.78%
same,Percent Effect,Trypanosoma cruzi,-0.49%
same,Percent Effect,[5],-1.05%
same,Percent Effect,[6],6.39%
same,Percent Effect,Homo sapiens,10.7%
same,Percent Effect,[7],0%
same,Percent Effect,[8],11.8%
same,Percent Effect,[9],-15.9%
CN(Cc1cccc(O)c1)CC1CCCN(CCc2ccc(Cl)cc2)C1 (stereo unspecified),Percent Effect,[1],-6.32%
same,Percent Effect,[2],-13.5%
same,Percent Effect,[3],1.05%
same,Percent Effect,[4],9.76%
same,Percent Effect,Trypanosoma cruzi,2.64%
same,Percent Effect,[5],4.22%
same,Percent Effect,[6],-2.32%
same,Percent Effect,Homo sapiens,27.2%
same,Percent Effect,[7],4.3%
same,Percent Effect,[8],11.1%
same,Percent Effect,[9],-0.68%
COCCN1CCN(C(=O)c2cc(C(C)C)on2)[C@H]2CS(=O)(=O)C[C@H]21,Percent Effect,[1],-4.23%
same,Percent Effect,[2],1.39%
same,Percent Effect,[3],-4.33%
same,Percent Effect,[4],-3.43%
same,Percent Effect,Trypanosoma cruzi,-3.6%
same,Percent Effect,[5],-0.442%
same,Percent Effect,[6],17.2%
same,Percent Effect,Homo sapiens,-5.77%
same,Percent Effect,[7],2.1%
same,Percent Effect,[8],0%
same,Percent Effect,[9],-2.65%
Cc1nc(C2CCCN2CC(=O)N(Cc2ccsc2)C2CC2)no1 (stereo unspecified),Percent Effect,[1],-3.4%
same,Percent Effect,[2],-8.11%
same,Percent Effect,[3],-3.86%
same,Percent Effect,[4],2.75%
same,Percent Effect,Trypanosoma cruzi,5.48%
same,Percent Effect,[5],-4.99%
same,Percent Effect,[6],10.6%
same,Percent Effect,Homo sapiens,25.6%
same,Percent Effect,[7],14.8%
same,Percent Effect,[8],18.3%
same,Percent Effect,[9],-5.35%
CCN(CC)C(=O)CCn1ncc2c(Cl)cccc21,Percent Effect,[1],-0.381%
same,Percent Effect,[2],1.33%
same,Percent Effect,[3],3.83%
same,Percent Effect,[4],7.06%
same,Percent Effect,Trypanosoma cruzi,-5.89%
same,Percent Effect,[5],-17.1%
same,Percent Effect,[6],16.1%
same,Percent Effect,Homo sapiens,0.421%
same,Percent Effect,[7],0%
same,Percent Effect,[8],2.56%
same,Percent Effect,[9],-11.2%
CCCC(C)(C)NC(=O)c1ccc(CC2CC(=O)NC2=O)cc1 (stereo unspecified),Percent Effect,[1],-8.33%
same,Percent Effect,[2],8.22%
same,Percent Effect,[3],6.89%
same,Percent Effect,[4],23.9%
same,Percent Effect,Trypanosoma cruzi,3.53%
same,Percent Effect,[5],2.27%
same,Percent Effect,[6],15.1%
same,Percent Effect,Homo sapiens,13.9%
same,Percent Effect,[7],3.23%
same,Percent Effect,[8],10%
same,Percent Effect,[9],-5.88%
Cc1cc(CN2CCC(CNC(=O)c3nccc4ccccc34)C2)[nH]n1 (stereo unspecified),Percent Effect,[1],1.25%
same,Percent Effect,[2],10.8%
same,Percent Effect,[3],-15.5%
same,Percent Effect,[4],7.44%
same,Percent Effect,Trypanosoma cruzi,4.2%
same,Percent Effect,[5],15.6%
same,Percent Effect,[6],12.3%
same,Percent Effect,Homo sapiens,26.4%
same,Percent Effect,[7],11.8%
same,Percent Effect,[8],25.9%
same,Percent Effect,[9],-2.74%
O=C(c1ccc(F)c(F)c1)N1CCCC1CN1CCCC1 (stereo unspecified),Percent Effect,[1],-1.25%
same,Percent Effect,[2],7.89%
same,Percent Effect,[3],-2.36%
same,Percent Effect,[4],-14.5%
same,Percent Effect,Trypanosoma cruzi,-3.02%
same,Percent Effect,[5],-3.55%
same,Percent Effect,[6],15.2%
same,Percent Effect,Homo sapiens,-11.1%
same,Percent Effect,[7],7.45%
same,Percent Effect,[8],18.2%
same,Percent Effect,[9],-8.37%
